PubChem BioAssay AID1490 (National Center for Advancing Translational Sciences (NCATS), 2009)
The whole screen tested about 310,000 compounds, of which about 11,000 (3.5%) were called active. Another 4% or so got no clear call; they are omitted. Calls follow the shape of the dose curve; as a rule, active = well fitted inhibition curve with a large enough effect; inconclusive = small, poorly fitted or top-dose-only effect, or another doubt; inactive = no such curve, though single readings can be large or run the other way. The list comes from a sample in which actives are over-represented; it also holds similar structures and randomly drawn compounds. Non-standard residues stand in square brackets, D forms with d. Residues, ends and D or L forms follow the SMILES beside them. Groups on a side chain read outwards from the residue. *: point of attachment. X1 = CCC(C)C(N)C1=NC(C(=O)*)CS1; Orn = NCCC[CH](N)C(=O)O

Each molecule was assayed against 4'-phosphopantetheinyl transferase ffp (Bacillus subtilis) (UniProt Q9F4F7) (assay: qHTS Assay for Inhibitors of Bacillus subtilis Sfp phosphopantetheinyl transferase (PPTase)). Details: Biochemical Sfp PPTase activity.
Summary of the method: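 With Hepes-Na pH 7.6 buffer containing 10 mM MgCl2, Sfp (15 nM) modified BHQ-2-YbbR (12.5 uM) using rhodamine-CoA (5 uM). Two reads 30 minutes apart at 525/598 nm yielded each well's rate.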
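Also: the enzyme is Sfp with the accession as filed and its product quenches rhodamine fluorescence.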
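For largest response in the series, negative = inhibition in this document: 0% = enzyme reaction without inhibitor and -100% = no enzyme wells.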
Potency is read from the fitted curve at half-maximal effect.

Structure (SMILES)	largest response in the series, negative = inhibition	Potency
c1ccc(COc2ccccc2CNCc2cccnc2)cc1		56.2 µM (active)
COc1cc(-c2nn3c(-c4cccc(C)c4)nnc3s2)cc(OC)c1OC	10.2% (inactive)	
CCC(C)NCC(=O)Nc1ccc([N+](=O)[O-])cc1C(=O)Nc1ccccc1F (stereo not given)	8.61% (inactive)	
COc1ccc(NC(=O)CCS(=O)(=O)c2cc3c(cc2Cl)NC(=O)CO3)cc1OC	8.75% (inactive)	
CC(C)=C1SC(N2CCN(c3cccc(C)c3)CC2)=NC1=O	-3.03% (inactive)	
CCCN1CCC(=O)N(C(CSc2ccc(OC)cc2)Cc2ccccc2)CC1 (stereo not given)	-7.33% (inactive)	
O=S(=O)(Cc1nnnn1-c1ccc(Br)cc1)c1ccc(F)cc1	6.04% (inactive)	
COc1ccc(C)cc1NC(=O)c1[nH]c(C)c(C(C)=O)c1C	1.79% (inactive)	
COc1ccc(NC(=S)N2CCCC(CO)C2)c(OC)c1 (stereo not given)	-15.1% (inactive)	
CCCCN=C1C([N+](=O)[O-])=CC=C2C1=NC1(CCCCC1)N2O		28.2 µM (active)
Cc1cccc(NC(=O)NC2(C)CCS(=O)(=O)C2)c1 (stereo not given)	14.2% (inactive)	
COc1ccc(C(=O)COC(=O)Cn2cnc3c2c(=O)n(C)c(=O)n3C)c(OC)c1	2.93% (inactive)	
CC(C)(C)C(=O)CSc1nc2ccccc2o1	7.38% (inactive)	
CCN1/C(=C/C(=S)Nc2ccccc2)Sc2ccccc21		14.1 µM (active)
O=C(Nc1cccc(-c2cccc(Cl)c2)c1)C1CCN(C2CCC2)CC1	-24.2% (inactive)	
CCn1cc(S(=O)(=O)c2cccc(C)c2)c(=O)c2cc(F)c(N3CCN(C)CC3)cc21	4.71% (inactive)	
COc1cc(S(=O)(=O)N2CCN=C2c2ccccc2)ccc1Cl	14% (inactive)	
COc1cccc(-n2c(=S)sc3c(=O)n(-c4ccccc4C)c(SCC(=O)O)nc32)c1	4.84% (inactive)	
Fc1ccc(OCc2nn3c(Cn4nnc5ccccc54)nnc3s2)cc1		15.8 µM (active)
CNC(=S)N/N=C/c1ccc(N2CCOCC2)s1		8.91 µM (active)
O=C(Nc1nnc(-c2ccc(F)cc2)s1)c1c(F)cccc1Cl	11.5% (inactive)	
COc1ccc(N(CC(=O)NCc2ccc(F)cc2)C(=O)CCC(=O)Nc2nccs2)cc1	-11.5% (inactive)	
Cc1ccc(C(=O)c2c(NC(=O)c3ccccc3)sc(C)c2C)cc1		28.2 µM (active)
COCCNC(=S)N(CCc1c(C)[nH]c2ccc(C)cc12)Cc1cccnc1	5.81% (inactive)	
O=C(NC1CCCCC1)C1CCC(CNS(=O)(=O)c2ccccc2)CC1 (stereo not given)	-16.9% (inactive)	
Cc1ccc(OCCOc2cccc(/C=N/NC(N)=O)c2)cc1	9.7% (inactive)	
CCn1c(SCC(=O)Nc2nccs2)nnc1-c1ccncc1	2.26% (inactive)	
Cc1ccn2c(=O)c(C(=O)NCCC3=CCCCC3)c(O)nc2c1	-5.56% (inactive)	

Structure (SMILES)	largest response in the series, negative = inhibition	Potency
CCCCC/C=C\C[C@H](O)/C=C/C=C/C=C/[C@@H](O)CCCC(=O)O	6.53% (inactive)	
CCn1c(COc2ccccc2)nnc1SCC(=O)NCc1ccco1	21.1% (inactive)	
Cc1cc(O)ccc1-c1cnc2ccccc2n1		50.1 µM (active)
Cc1ccnc(NC(=O)CCNS(=O)(=O)c2ccc(C)c(C)c2)c1	9.67% (inactive)	
c1nc(COc2nsnc2N2CCOCC2)cs1	0.0907% (inactive)	
CCc1ccc(-c2nn(-c3ccccc3)cc2CSC(=N)N)cc1		39.8 µM (active)
Cn1c2ccccc2c(=O)c2c(=O)n(Cc3ccco3)c(COc3ccccc3)nc21		8.91 µM (active)
CS(=O)(=O)N(Cc1ccc(Cl)cc1)c1ccc(C(=O)NCCSCc2ccco2)cc1	22.6% (inactive)	
CCOC(=O)C1CCN(C(=O)C2CCCN(S(=O)(=O)c3ccc(OC)c(Cl)c3)C2)CC1 (stereo not given)	3.96% (inactive)	
COc1ccc(N2CCC(N3CCN(C)C(CCO)C3)CC2)cc1 (stereo not given)	-5.05% (inactive)	
CCc1nonc1NC(=O)c1oc2ccc(Cl)cc2c1C	-4.03% (inactive)	
COC(=O)c1ccc(NC(=O)CSc2nncn2-c2cccnc2)cc1	16.4% (inactive)	
CC1(c2ccccc2Cl)NC(=O)N(CC(=O)NC(=O)NCc2ccco2)C1=O (stereo not given)		79.4 µM (active)
COc1ccc(C(=O)NN2C(=O)C3C(c4ccccc4)C=CC(c4ccccc4)C3C2=O)cc1 (stereo not given)	33.4% (inactive)	
O=C(c1ccccc1F)N1CCN(S(=O)(=O)c2ccc(Br)cc2)CC1	9.87% (inactive)	
CCN(CC)c1ccc(/C=N/Nc2nc(C)cc(C)n2)c(O)c1	-14.7% (inactive)	
O=C(NC1CCCC1)c1cc(-c2ccccc2)on1	11.2% (inactive)	
CC(C)CCn1c(=O)c2c(nc3n2CCCN3Cc2ccccc2)n(C)c1=O	4.31% (inactive)	
CC(C)=CCCC(C)CN1CCC(n2nccc2NC(=O)c2ccccc2)CC1 (stereo not given)	9.72% (inactive)	
COc1cc(OC)cc(-c2nc3nc(C)c(CCC(=O)NCc4ccco4)c(C)n3n2)c1	8.97% (inactive)	
COc1ccc(NC(=O)CN2C(=O)COc3ccc(S(=O)(=O)N4CCOCC4)cc32)c(OC)c1	15.2% (inactive)	
CCC(C)C(N)C1=NC(C(=O)NC(CC(C)C)C(=O)NC(CCC(=O)O)C(=O)NC(C(=O)NCCCCC2NC(=O)C(CC(N)=O)NC(=O)C(CC(=O)O)NC(=O)C(Cc3cnc[nH]3)NC(=O)C(Cc3ccccc3)NC(=O)C(C(C)CC)NC(=O)C(CCCN)NC2=O)C(C)CC)CS1 (stereo not drawn) (cyclo(DNK([Ile-Glu-Leu-X1])[Orn]IFH); configuration not given here)	-53.6% (inactive)	
O=C(Nc1ccc(Cl)cn1)Nc1cccs1		39.8 µM (active)
O=S(=O)(c1cc(Cl)ccc1Cl)N1CCN(Cc2ccco2)CC1	22.5% (inactive)	
COc1ccc(C)cc1NC(=S)N1CCOCC1	3.26% (inactive)	
CCOc1ccc(-n2c(SCC(=O)Nc3ccc(OC)cc3)nc3sc4c(c3c2=O)CCN(C)C4)cc1	-4.55% (inactive)	
O=C(c1ccco1)N1CCN(C(=O)c2cc(-c3ccccc3F)no2)CC1	1.68% (inactive)	
